Test results from PMC12136788.
Whole data set: some 24,000 sequences, median “enrichment r” near 0.99, cut for the highest 2% near 3.7. The list comes from a sample in which the highest values are over-represented; it also holds similar and randomly drawn sequences.

T1: UNK ZnF1-3 (human, UniProt Q9C0B0 31-174)
T1 sequence: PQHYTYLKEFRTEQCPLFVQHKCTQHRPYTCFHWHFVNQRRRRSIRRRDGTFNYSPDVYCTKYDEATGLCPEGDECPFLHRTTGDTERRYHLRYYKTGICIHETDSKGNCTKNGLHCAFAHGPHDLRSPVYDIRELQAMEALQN

B1: chr11:9468696:9468697:+_ENSG00000205339_ENST00000379719|hu_hu|FALSE|FALSE (ssRNA)
RNA: GGGAGUUCUACAGUCCGACGAUCCAUUAACAAUAAUGUGAAAAUUAGAAUUAUGAAUUCAAAAAGCAGUGAAGUCUGAAAAUUUAAAAAGUAGACUAGGUAUUAGGGGAUUAAAGGUAAAGGAAGACGAGAAUGUUUCUUUAACAACAGAGGAUUGAGCAUCA
B2: chr17:64801638:64801639:+_ENSG00000154229_ENST00000413366|hu_mus|hu_hu_hu_mus_False|1_98 (ssRNA)
RNA: GGGAGUUCUACAGUCCGACGAUCUAUAUAUAUAUAUAUAUACACACACAUAUAUAGUAAAACCCUAGUUAAACGUGUAAAGUAGCCAUUCAUUUUUAAAAUUACAUCUACAUUAAAAAAUUAAUAUAUCUGAUAGAGUGCCCACAACAGAGGAUUGAGCAUCA
B3: chr1:84720644:84720645:-_ENSMUSG00000026219_ENSMUST00000027421|mus_hu|FALSE|FALSE (ssRNA)
RNA: GGGAGUUCUACAGUCCGACGAUCUGAAUUUUAAAUUAGAUCUUAACUGGAGAGAACAUGGGACAACAGAAGCCCAUGGGUAACGAAAAUUUGAGAACUGUGAGUUGUAUACAAAAAAAAAACUGUGAGCUGCACAGAUAAUAACAACAGAGGAUUGAGCAUCA
B4: chr1:225611761:225611762:-_ENSG00000143815_ENST00000272163|hu_mus|hu_hu_hu_mus_True|1_18 (ssRNA)
RNA: GGGAGUUCUACAGUCCGACGAUCCCAGGCCAUCGGCCUCUGACCACUUCACCCUCAACAAACUUCCUACUUGGCAUUUUCUAAAAUUAGUCUGGCCGCGCUCCGGCGGGAACUCCAGACGGCUCCCGACAGUCACCCGCACAGCAACAGAGGAUUGAGCAUCA
B5: chr1:247070963:247070964:-_ENSG00000153207_ENST00000391829|hu_mus|motif|central (ssRNA)
RNA: GGGAGUUCUACAGUCCGACGAUCCUGAUUUGUCCUGUUGAUGUAACUCAGAGUAGAAAUGGCUACUCCCAAUGGGCUUACGGACUGGAAGCACAGGUGGCGCCCCUCUCUCAUCACUCUCUCUCUGAUGUGUGGUACUUCAGCCAACAGAGGAUUGAGCAUCA
B6: chr11:97025304:97025305:-_ENSMUSG00000001440_ENSMUST00000001479|mus_hu|FALSE|FALSE (ssRNA)
RNA: GGGAGUUCUACAGUCCGACGAUCAGCUACUACUCCAUCUGUGUGAUCCUCAUCUCCAGCAAUGUGGUCAAUGAAAGACAGAAUAAAUUCUACUCUGGGUUGUACCAGCAUCACAUCCGGGUGUACGUUCUCCUGAUCCCCCUUCAACAGAGGAUUGAGCAUCA
B7: chr2:25965407:25965408:-_ENSG00000143970_ENST00000336112|hu_hu|motif|central (ssRNA)
RNA: GGGAGUUCUACAGUCCGACGAUCCUGUGCUGCCUGAAUUAAAUCUCUGGCUAGGGUCUUUUCAUCAAAUGUUUGGCCUCGGGUGAACAGGUAAUUCUCCUUACUUAAAGUGGUUUGCUCAUUCAAUGGUAUCUCAGCCUUCACCAACAGAGGAUUGAGCAUCA
B8: chr7:140404665:140404666:+_ENSG00000090266_ENST00000247866|hu_hu|hu_hu_hu_mus_False|8_88 (ssRNA)
RNA: GGGAGUUCUACAGUCCGACGAUCUGCUCCUACUCGUCCAGAGAGUUUACACCUUCAGUCCUCGUCAUCAGGAGGGAUUCCCAGUUCUUCAUCUGUCCACUGUGAAGGAUCUGGAUAUGAAAAGUGACCCAGCACCUCAUCCGACAACAGAGGAUUGAGCAUCA
B9: chr18:67804014:67804015:+_ENSMUSG00000024537_ENSMUST00000025418|mus_mus|motif|central (ssRNA)
RNA: GGGAGUUCUACAGUCCGACGAUCGCAAUCAGUAUAGAAAUAACCAAUCUUACACAUGUUCAGUGUAGAAAUAAUCAGAUCGGUUGCAAGCUGGCCAACAUUUCCAACGGAUACUGCUGGCAUCAGGAGUGUAAAGUUCGUUAGCAACAGAGGAUUGAGCAUCA
B10: chr4:140556289:140556290:+_ENSMUSG00000036622_ENSMUST00000037055|mus_mus|mus_mus_mus_hu_False|48_48 (ssRNA)
RNA: GGGAGUUCUACAGUCCGACGAUCGAUGGAGCUCACCAGGCCCCCUUUUGCCGUGCAGAACCCUGUGCGGGUCACCACUGCCAGGACACGGGGUCCCACAUAGGCCCGGGCCUGCAAGAUGAGGGUCCCGCAGAAGAGUGUGUGCAACAGAGGAUUGAGCAUCA
B11: 134094901_134095021_423_5pUTR_ENSG00000151502_ENST00000281187|human|control|control (ssRNA)
RNA: GGGAGUUCUACAGUCCGACGAUCCUCAUCGCACCGCCGGGCCGGGCGGGUCUCGGUAAGGACCGCUCCCUCGCACCGGGGCGCGGGCUGCCCUAGGUAAAGAAGGCCAGAGGGCCCGAUGCGCGAGCGCGCUCGGCCGCCGCGCAACAGAGGAUUGAGCAUCA
B12: chr14:63765801:63765802:-_ENSMUSG00000021273_ENSMUST00000054963|mus_mus|motif|central (ssRNA)
RNA: GGGAGUUCUACAGUCCGACGAUCCUGCUUGGUUUUGCUUGAUGAUGGGUCUGAGUUGGGGAUCCGGUGAUAAAUCUCUUCGGUGUACUGGUAUAUGAUAGCUUUGACGGCAGGCAUGUUGGUGGCAUCCAUCAUGAGGGUGACCAACAGAGGAUUGAGCAUCA
B13: 46153067_46153187_242_5pUTR_ENSG00000159596_ENST00000372025|human|control|control (ssRNA)
RNA: GGGAGUUCUACAGUCCGACGAUCGAUAAAACUGAAGACAUGUAGUAGGAGAUCUCAGGGGCCCACGCCGGCCAGUCCCUCCAAUCCUCCGGAUUCUAGGUAGUCUAGCUUCCUGGUUGCCAGCCAUUACACGGUUUAGCUUUCCAACAGAGGAUUGAGCAUCA
B14: chr7:54825262:54825263:-_ENSG00000132432_ENST00000352861|hu_hu|hu_hu_hu_mus_False|48_58 (ssRNA)
RNA: GGGAGUUCUACAGUCCGACGAUCCUGCCGGCUGGGCUCCACAAACUGCAUUACCUGAUCCAUGUUUGUUGGAUGGCACACCUAAAAUGCCAGGGACCGUAGCUCAGGAGAGAACCGAGCCCAACGGAACCGGAAGCUGGCAACCAACAGAGGAUUGAGCAUCA

The binders below were run against T1, UNK ZnF1-3 (assay: nsRBNS (natural sequence RNA bind-n-seq); RBNS binding buffer (assumed for nsRBNS): 25 mM Tris pH 7.5, 150 mM KCl, 3 mM MgCl2, 0.01% Triton X-100, 500 ug/ml BSA, 20 U/ml SUPERase-In, 4 C; UNK is unkempt and MSI1 is Musashi-1; names of the RNAs are library labels; protein concentration not given here; high values mean tight binding).

Binder | binding signal [enrichment R]
B1 | 5.89
B2 | 4.56
B3 | 5.25
B4 | 1.37
B5 | 1.02
B6 | 1.13
B7 | 0.753
B8 | 1.36
B9 | 0.794
B10 | 0.98
B11 | 0.289
B12 | 1.69
B13 | 0.934
B14 | 1.16
